Bioassay records as filed in PubChem.
DT40 TDP1 no CPT: qHTS for Inhibitors of human tyrosyl-DNA phosphodiesterase 1 (TDP1): qHTS in cells in absence of CPT. DT40 Tdp1-/- hTDP1 cells, no CPT, ATP luminescence, 48 h. Potency, µM (series often up to 46.2 µM), actives largely listed as inhibitors. AID 686978, 2013. 15% of 420,000 active; also: nearly all actives have a fitted effect of over 55% in size
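Growth of hTDP1-complemented DT40 Tdp1-knockout cells is measured by ATP luminescence after at least 48 hr compound exposure at 37 °C, with DMSO substituting for the 20 nM CPT used in the parallel screen.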
RORgamma inh: inhibitors of mouse ROR gamma transcriptional activity; P51450; Drosophila S2 Gal4-RORgamma UAS-luciferase reporter, 20 h; Potency, µM (top dose mostly 53.6 µM), actives largely listed as inhibitors; 5.4% of 310,000 active; AID 2551; also: nearly all actives have a fitted effect of over 60% in size
Target sequence (P51450 whole entry, looked up, the tested form may be a part): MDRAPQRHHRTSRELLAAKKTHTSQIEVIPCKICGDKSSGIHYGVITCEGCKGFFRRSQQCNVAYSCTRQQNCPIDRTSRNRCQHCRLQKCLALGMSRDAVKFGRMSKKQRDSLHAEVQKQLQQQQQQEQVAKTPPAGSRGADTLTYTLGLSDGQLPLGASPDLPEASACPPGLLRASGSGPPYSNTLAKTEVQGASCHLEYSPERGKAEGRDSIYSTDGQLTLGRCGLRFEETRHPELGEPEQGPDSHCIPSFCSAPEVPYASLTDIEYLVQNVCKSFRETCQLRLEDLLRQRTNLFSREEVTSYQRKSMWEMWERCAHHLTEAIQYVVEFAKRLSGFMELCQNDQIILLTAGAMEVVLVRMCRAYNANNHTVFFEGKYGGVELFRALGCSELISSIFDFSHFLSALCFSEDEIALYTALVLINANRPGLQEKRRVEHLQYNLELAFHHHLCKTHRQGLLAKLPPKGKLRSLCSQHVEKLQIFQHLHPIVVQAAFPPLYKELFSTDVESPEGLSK
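In this cell-based reporter format, copper sulfate (700 uM final) drives Gal4–ROR gamma fusion expression from a metallothionein promoter in Drosophila Schneider cells; compounds preincubated 1 hr, reporter read after 20 hr at ambient temperature.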
ELG1 DNA repair: blocks ELG1-dependent DNA repair in HEK293T cells | Potency, µM (series often up to 46.1 µM), most hits filed as inhibitors | HEK293T ELG1-luciferase reporter, luminescence, 16 h; DNA damage induced by 5-fluorouridine | 2.3% of 330,000 active; also: nearly all actives have a fitted effect of over 55% in size
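Cells (2,000 per well) received 5-fluorouridine plus test compound or DMSO and were incubated 16 hr at 37 °C, 5% CO2. Luciferase activity was read by luminescence 30 min after ONE-Glo addition; signal suppression marked inhibition of damage-induced ELG1 function.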
Gal4-VP16 FLuc: counter-screen for ROR gamma inhibitors: Gal4-VP16 reporter; Drosophila S2 Gal4-VP16 UAS-luciferase, luminescence, 20 h; 3.5% of 310,000 active; Potency, µM (titrated, usually from 53.6 µM), actives largely listed as inhibitors; AID 2546;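 also: Gal4-VP16 expression switched on by copper sulfate through the metallothionein promoter; nearly all actives have a fitted effect of over 50% in size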
12-LOX inh: inhibitors of human 12S-lipoxygenase ALOX12. 1.1% of 580,000 active. purified 12hLO, xylenol orange hydroperoxide absorbance. AID 1671190. Potency, µM (highest dose often 108 µM), hits mostly inhibitors
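Purified human 12hLO at 150 nM in 25 mM Hepes, 0.01% Triton X-100, pH 7.0, preincubated 15 min at room temperature with compound. Reaction started with 40 uM arachidonic acid, 30 min at room temperature. Hydroperoxide measured by Fe-xylenol orange, 573/405 nm absorbance ratio.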
DT40 TDP1 CPT: growth inhibition of DT40 Tdp1-/-;hTDP1 cells with camptothecin (screen for TDP1 inhibitors). chicken DT40 Tdp1-/-;hTDP1 cells + 20 nM CPT, ATP luminescence, 48 h. 12% of 420,000 active. Potency, µM (doses to about 46.2 µM), actives largely listed as inhibitors; also: nearly all actives have a fitted effect of over 55% in size
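Chicken DT40 Tdp1-/- cells stably complemented with human TDP1 were seeded at 400 cells/well in medium containing 20 nM camptothecin, exposed to pin-transferred compounds, and grown at 37 °C for at least 48 hr. Viability was read as ATP luminescence.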
A number is an active result; . = inactive; ? = inconclusive; / = not tested or not shown; [ ] = another dose, or the depositor's remark. Only some compounds are listed: those with a hit (about 15% of all), similar ones and a draw of the others. Calls follow the shape of the dose curve; as a rule, active = well fitted curve in the direction sought with a large enough effect; inconclusive = small, poorly fitted or top-dose-only effect, or another doubt; inactive = no such curve, though single readings can be large; an effect the other way counts as inactive or inconclusive.

SMILES	DT40 TDP1 no CPT	RORgamma inh	ELG1 DNA repair	Gal4-VP16 FLuc	12-LOX inh	DT40 TDP1 CPT
Cc1nc2ccc(NC(=O)c3ccccc3)cc2c(=O)n1Cc1ccc(F)cc1	13µM	/	/	/	.	?
COc1cccc(/C=C2\SC(N3CCC(C)CC3)=NC2=O)c1OC	.	.	.	.	.	?
COC(=O)c1cccc(NS(=O)(=O)c2ccc(OC)cc2)c1C	6.5µM	?	?	.	.	5.2µM
CCCCCc1cc(=O)oc2c(C(CCN3CCCCC3)c3ccc4c(c3)OCO4)c(OC)cc(OC)c12 (configuration not stated)	?	.	.	.	.	23µM
Cn1nc(C(=O)N2CCOCC2)cc1C(=O)Nc1cc(F)ccc1F	/	/	/	/	.	/
COc1ccc(Cc2nc3ccc(C(=O)N4CCC[C@H]4CO)cc3o2)cc1	.	.	.	.	.	?
N#C/C(=C/c1ccc(OC(F)F)cc1)C(=O)Nc1cc(C(F)(F)F)ccc1Cl	/	/	/	/	.	/
Cc1ccc(OCC(=O)N/N=C/c2ccc([N+](=O)[O-])o2)cc1	13µM	?	.	?	.	16µM
N#CCc1ccc(NC(=O)CCSc2ccc(Cl)cc2)cc1	/	/	/	/	.	/
CC(C)(C)c1ccc(CN(Cc2ccco2)Cc2nnnn2C2CCCC2)cc1	15µM	.	.	2.8µM	.	21µM
COc1cc(/C=C2/C(=O)NN(c3ccc(F)cc3)C2=O)cc(Cl)c1O	?	.	.	.	?	.
NC(=O)N/N=C/c1ccc([N+](=O)[O-])o1	3.3µM	.[10 µM]	.	?	.	16µM
COc1ccccc1CCNC(=O)CCSc1nc(-c2ccco2)cc(C(F)(F)F)n1	?	?	?	?	?	23µM
CN1CCN(c2ccc(Cl)cc2NC(=O)/C=C/c2ccc(F)cc2)CC1	16.4µM	.	.	.	.	?
O=c1c2c(nc3cc[nH]n13)CCN(S(=O)(=O)c1ccc3c(c1)CCC3)C2	/	/	/	/	.	/
NC(=O)c1cccc(-c2coc3c(C(=O)NCc4cccnc4)cccc23)c1	23µM	/	/	/	.	21µM
CC(=O)Nc1cc(NC(=O)Cc2nc(-c3ccccc3)oc2C)ccc1F	/	/	/	/	.	/
Cc1ccc(C2N(C)C(=O)c3ccccc3N2C)cc1 (configuration not stated)	20.6µM	.	.	.	.	.
Cc1ccccc1NC(=O)c1cccc(Cn2cc(Br)c([N+](=O)[O-])n2)c1	?	?	.	.	.	?
COCC(C)NC(C(=O)Nc1ccc(Cl)c([N+](=O)[O-])c1)c1ccccc1 (configuration not stated)	.	.	.	.	?	.
COc1ccc(CNC(=O)c2cccc3c(-c4cccnc4)coc23)cc1OC	1.5µM	/	/	/	?	1.2µM
O=C(C[C@H]1C(=O)N(Cc2cccnc2)C[C@@H]1Cc1ccccc1)Nc1ccc(Br)cc1	15µM	/	/	/	?	?
O=C(NCCCN1CCCCC1)c1sc2ncccc2c1-n1cccc1	.	/	/	/	.	.
CC(=O)Nc1cccc(Oc2ccc3nnc(-c4ccc(Cl)cc4)n3n2)c1	/	/	/	/	.	/
COc1ccc(Br)cc1CNC(=O)CCCn1c(=O)c2cccn2c2cccnc21	18µM	/	/	/	?	?
SMILES	DT40 TDP1 no CPT	RORgamma inh	ELG1 DNA repair	Gal4-VP16 FLuc	12-LOX inh	DT40 TDP1 CPT
CCCN(CCC)C(=O)c1cc([N+](=O)[O-])cc2c1-c1ccc([N+](=O)[O-])cc1C2=C(C#N)C#N	2.9µM	.	.	?	.	5.2µM
O=C(/C(=C/c1ccc(F)cc1)c1nc2ccccc2o1)c1ccccc1	/	/	/	/	.	/
COCCNC(=S)NCc1cccs1	.	.	.	.	?	.
COc1ccc2nc3n(c2c1)[C@@H](CNC1CCOCC1)COC3	/	/	/	/	.	/
COC(=O)N1CC2(Cc3ccccc3N(C(C)=O)C2)C1	/	/	/	/	.	/
CC1(c2cccc(Br)c2)NC(=O)N(CC(=O)Nc2ccc(N3CCCCC3)cc2)C1=O (configuration not stated)	13µM	/	/	/	.	?
c1ccc2nccnc2c1	1.12µM	/	/	/	/	0.794µM
CC(=O)Nc1ccc(NC(=O)CCn2nnc3ccccc32)cc1	23µM	.	?	.	.	?
COC(=O)C(Cc1ccccc1)NC(=O)c1ccc2c(c1)NC(=O)CS2 (configuration not stated)	/	/	/	/	.	/
CCOC(=O)C1CCCN(S(=O)(=O)c2ccc(S(=O)(=O)N(CC)CC)cc2)C1 (configuration not stated)	1.46µM	6.31µM	?	4.47µM	.	2.91µM
c1coc(CNCc2ccc3cc[nH]c3c2)c1	/	/	/	/	.	/
Cc1c(Cl)cccc1NC(=S)NNc1ncc(C(F)(F)F)cc1Cl	?	16µM	?	?	.	?
Cc1ccc(C(C)C)c(OCC(=O)Nn2c(C)nc3ccccc3c2=O)c1	6.51µM	.	?	.	?	.
CC1=C(C(=O)Nc2cc(C)cc(C)c2)C2(CCCCCC2)OC1=O	/	/	/	/	.	/
O=C(COC(=O)c1nc(-c2ccccc2)n(-c2ccccc2)n1)Nc1cccc(Cl)c1	/	/	/	/	.	/
COc1cccc(N2CCN(C(=O)Cc3ccc(N4CCCC4=O)cc3)CC2)c1	/	/	/	/	.	/
O=C(NC1=NCCS1)c1cc2ccccc2s1	/	/	/	/	.	/
COc1cccc(-c2nnc3n2N=C(C(C)(C)C)CS3)c1	9.2µM	.	?	?	.	16µM
CCCN(C(=O)c1ccc2c(=O)n3c(nc2c1)CCCCC3)c1cccc(Cl)c1	16µM	/	/	/	.	?
CCCc1nc(SCc2ccccn2)c2c(=O)n(C)c(=O)n(C)c2n1	?	.	?	.	.	?
COc1ccc(N(Cc2cc3ccc(C)cc3[nH]c2=O)C(=O)C2CCCO2)cc1 (configuration not stated)	.	.	.	.	.	.
Cc1ccc(NC(=O)COc2ncnc3ccccc23)c([N+](=O)[O-])c1	/	/	/	/	.	/
COc1cc2c(cc1NC(=O)CSCC(=O)O)oc1ccccc12	.	?	.	?	.	.
